TRPM1 prom inh – inhibitors of MITF-driven TRPM1 promoter in melanoma cells; SK-MEL-5 TRPM1 promoter luciferase, 24 h; inhibition, % at 12.5 µM; actives 0.83% (n = 330,000);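 active means mean inhibition across replicates of 60% or more, whatever share of single replicates reaches that level; inconclusive means some that reach 60%, reason not given; inactive means mean inhibition across replicates below 60%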
Shn3 3UTR inh – reduces Shn3 3'UTR luciferase signal in osteoblasts; Clone20 osteoblast Shn3 3'UTR firefly luciferase, 24 h; inhibition, % at 12.5 µM; actives 0.52% (n = 360,000);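 active means mean inhibition of at least 75% with every replicate also reaching 75%; inconclusive means mean inhibition at least 75% but some replicate below; inactive means mean inhibition below 75%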
EBV LMP1 NFkB – Epstein-Barr LMP1 NF-kappaB reporter inhibition; LMP1-induced NF-kappaB luciferase reporter cells, luminescence; inhibition, % at 12.5 µM; actives 0.69% (n = 350,000); AID 504558; in the data active means inhibition above about 41%; inconclusive means no clear call, values can overlap the other calls
TWEAK Fn14 block – inhibitors of TWEAK-Fn14 interaction signaling; TWEAK-stimulated Fn14 reporter cells, luciferase luminescence, 8 h; inhibition, % at 10 µM; actives 2% (n = 360,000); AID 1159606; in the data active means inhibition above about 50%
Peg3 promoter – reduces Peg3 promoter-driven luciferase expression in HeLa; actives 1.7% (n = 360,000); inhibition, % at 20 µM; HeLa PEG-Prom luciferase reporter, luminescence, overnight;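 active means inhibition of at least 50% at 20 µM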
TROY signal inh – inhibitors of TROY-dependent NF-kB signaling; inhibition, % at 10 µM; actives 0.98% (n = 360,000); Q293 LMP1-TROYcd NF-kB luciferase reporter, 4 h;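 active means compounds whose plate-normalised and pattern-corrected inhibition of the luciferase reporter signal at the single screening dose is 50% or more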
Large screens that a line does not name were inactive. The list is not random: actives were taken first. Their share in the collection is about 4.1%.

CCCCC[C@H](O)/C=C/C1C(=O)C=C[C@H]1C/C=C\CCCC(=O)OC (stereo partly drawn)	TRPM1 prom inh 64, TWEAK Fn14 block 59, Peg3 promoter 95
Cc1c(Cc2ccccc2)sc(/N=C/c2ccc3ccccc3c2)c1C(N)=O	TWEAK Fn14 block 60
c1ccc(CNc2ncnc3c2oc2ccccc23)nc1	none
CC1CC(C)CN(C(=O)CN(C)S(=O)(=O)c2ccc3c(c2)c(=O)n(C)c(=O)n3C)C1 (stereo not drawn)	none
COc1ccc(C(CC(=O)N2CCCC2)C(C)C)cc1 (stereo not drawn)	none
CN(Cc1ccccc1)C(=O)CN1C(=O)c2ccccc2S1(=O)=O	none
O=C(NCc1ccccc1)C(c1c(F)cccc1Cl)N(C(=O)c1csnn1)C1CC1 (stereo not drawn)	none
CCCNC(=O)c1ccc(S(=O)(=O)c2ccc(OC)cc2)c([N+](=O)[O-])c1	TWEAK Fn14 block 71.7
O=C(c1ccccc1)C(CCC(CN1CCOCC1)C(=O)c1ccccc1)CN1CCOCC1 (stereo not drawn)	TRPM1 prom inh 75, Shn3 3UTR inh 97, EBV LMP1 NFkB 50, TWEAK Fn14 block 85, Peg3 promoter 105, TROY signal inh 51
COc1ccc(CCN2CCC(Nc3nc4ccccc4n3Cc3ccc(F)cc3)CC2)cc1	TRPM1 prom inh 96, Peg3 promoter 82
CC1C(=O)C(C)(C)C(=O)OC1c1ccc([N+](=O)[O-])cc1 (stereo not drawn)	none
N#Cc1cccc(C(=O)Nc2cc(S(=O)(=O)N3CCOCC3)ccc2N2CCCC2)c1	none
Cn1cccc1C(=O)OCC(=O)Nc1ccc2c(c1)OCCO2	TWEAK Fn14 block 71
Cc1ccccc1N=Cc1c(O)n(-c2nccs2)c(=O)c2ccccc12	none
CO/N=C(/C(=O)N[C@@H]1C(=O)N2C(C(=O)O)=CCS[C@H]12)c1cnc(N)s1	none (no result: TRPM1 prom inh, EBV LMP1 NFkB)
C[C@@H](NC(=O)c1ncn2c1c(=O)[nH]c1ccc(Br)cc12)c1ccccc1	Peg3 promoter 79.1 (no result: TRPM1 prom inh)
CCN(CC)S(=O)(=O)c1cccc(N=Nc2c(O)c3ccccc3oc2=O)c1	none
CC(C)C(C(=O)NCC1CCCO1)N(CC1CCCO1)C(=O)CNS(=O)(=O)c1ccccc1 (stereo not drawn)	none
CC1(C)CC(=O)C2=C(C1)NC1=C(C(=O)c3ccccc31)C2c1ccc(O)cc1 (stereo not drawn)	none
c1cncc(CNc2ncnc3ccc(-c4ccoc4)cc23)c1	EBV LMP1 NFkB 46, TWEAK Fn14 block 84
COc1cccc(-c2ccc3ncnc(N(C)Cc4ccco4)c3c2)c1	none
Cc1ccc(NC(=O)c2cc3c(s2)CCCC3)cc1S(=O)(=O)Nc1ccccc1Cl	TWEAK Fn14 block 78
CCOC(=O)C(Cc1ccccc1)C(=O)NCc1ccccc1 (stereo not drawn)	none
C/C(=N\Nc1cc(N2CCOCC2)ncn1)c1cccc([N+](=O)[O-])c1	Peg3 promoter 102
O=C1N[C@@H](Cc2c[nH]c3ccccc23)COC(=O)[C@H](Cc2ccc(F)cc2)C/C=C\C[C@H]1CC(=O)N(CCO)Cc1ccccc1	EBV LMP1 NFkB 43
O=C(NCCc1nccs1)C1CCC(=O)N(CCc2ccc(Cl)cc2)C1 (stereo not drawn)	none
COC(=O)c1c(NC(=S)NNC(=O)c2ccc(Cl)s2)sc(C(=O)N(C)C)c1C	none
COC(=O)c1[nH]c2ccc(C)cc2c1NC(=O)NC1CCCCC1	EBV LMP1 NFkB 73
Cc1ccc(CNC(=O)CN(CCc2ccccc2)S(C)(=O)=O)cc1	none
CC(=O)NC(CC(=O)Nc1ccc2c(c1)OCCO2)c1ccccc1 (stereo not drawn)	none
Cc1c(Cc2ccccc2)sc(/N=C/c2c(O)ccc3ccccc23)c1C(N)=O	none
CC(=O)c1sc(Nc2nc3ccc(F)cc3s2)nc1C	none
c1ccc(-c2ccncn2)cc1	none
COc1ccc(NC(=O)CSc2ccc(NC(C)=O)cc2)cc1S(=O)(=O)N1CCOCC1	none
CN1CCN(c2ccc(CNS(=O)(=O)c3ccc(Cl)cc3)cc2)CC1	none
O=C1OC(Nc2nc3ccccc3s2)c2ccccc21 (stereo not drawn)	none
CCOC(=O)c1cn[nH]c1NC(=S)Nc1ccc(OC)cc1	TWEAK Fn14 block 76, TROY signal inh 62 (no result: Shn3 3UTR inh)
N/C(=N\OC(=O)c1ccccc1Cl)c1ccncc1	none
O=C(c1ccc(F)cc1)C(CN1CCOCC1)c1ccccc1 (stereo not drawn)	TRPM1 prom inh 90, Shn3 3UTR inh 94, TWEAK Fn14 block 74, Peg3 promoter 105
Oc1ccccc1C1SC(c2ccccc2O)SC(c2ccccc2O)S1 (stereo not drawn)	TWEAK Fn14 block 51.4, Peg3 promoter 105.3, TROY signal inh 80.7
CCn1cc(C(=O)NCCCN2CC(C)CC(C)C2)c(=O)c2cc(S(=O)(=O)N(C)C3CCCCC3)ccc21 (stereo not drawn)	Peg3 promoter 73
COCCC(=O)N1CCC(Oc2ccc(C(=O)N3CCCC(OC)C3)cc2)CC1 (stereo not drawn)	none
CCOC(=O)N1CCN(c2ccc(S(=O)(=O)N(Cc3ccccc3)Cc3ccccc3)cn2)CC1	TROY signal inh 62.3
O=C(CSc1nnnn1-c1ccccc1)Nc1nsc(-c2ccc(Cl)cc2)n1	EBV LMP1 NFkB 76
COc1cc(CC(=O)OCC(=O)NC2CCCCC2C)cc(OC)c1OC (stereo not drawn)	none
O=C(NCCCn1ccnc1)C(=O)NCC1OCCCN1S(=O)(=O)c1ccccc1 (stereo not drawn)	Shn3 3UTR inh 90
Cc1ccnc(NC(=O)c2oc3ccccc3c2C)c1	TWEAK Fn14 block 51
NC(c1csc(Nc2nncc3ccccc23)n1)c1ccccc1Cl (stereo not drawn)	none (no result: TRPM1 prom inh, EBV LMP1 NFkB)
CC(C)N1CCC2(CC1)N=C(c1ccc3c(c1)OCO3)CC(c1cc(Cl)ccc1O)N2 (stereo not drawn)	TWEAK Fn14 block 50.7, Peg3 promoter 100.7
CC(O)[C@@H](NC(=O)C1CCC(CNC(=O)[C@H](Cc2ccccc2)NC(=O)OC(C)(C)C)CC1)C(=O)O (stereo partly drawn)	none (no result: EBV LMP1 NFkB)
CCN(CC)c1ccc(N=C2C(=O)Nc3ccccc32)cc1	TWEAK Fn14 block 52
COc1ccccc1CNc1nc(NCc2ccccc2)nc2ccsc12	TROY signal inh 50 (no result: TRPM1 prom inh, EBV LMP1 NFkB)
Cc1nn(-c2ccccc2)c(Cl)c1/C=N/NC(=O)c1[nH]ncc1Br	TWEAK Fn14 block 53
COc1ccc(Cn2c(=O)[nH]c3cc(C(=O)N4CCN(c5ccc(C(C)=O)cc5)CC4)ccc3c2=O)cc1	none
COc1ccc(-c2ccc(SCC(=O)N3c4ccccc4CC3C)nn2)cc1OC (stereo not drawn)	TWEAK Fn14 block 63
N#Cc1ccsc1NC(=O)CSc1ncn[nH]1	none
CCC(=O)Nc1cccc(SC)c1	TWEAK Fn14 block 99
Cc1csc2c(N3CCN(C(=S)Nc4ccc(C(F)(F)F)cc4)CC3)ncnc12	none
COc1ccc(C(=O)Nn2c(SCC(=O)NCc3ccco3)nc3ccccc3c2=O)cc1	EBV LMP1 NFkB 50, TWEAK Fn14 block 88, TROY signal inh 80
OC(COc1ccc(CNCCc2ccc(C(F)(F)F)cc2)cc1)CN1CCCCC1 (stereo not drawn)	TRPM1 prom inh 94, Peg3 promoter 104
c1ccc(Nc2ccccn2)cc1	none

Screens from PubChem.
